Data on 38 molecules can be found in PubChem BioAssay (NCI).

The test deals with MDA-MB-468 breast. Briefly: NCI-60 one-dose screen, 48 h (100 = growth as untreated, 0 = no growth, -100 = all killed). Conditions: 10 µM unless noted.

Several values for one entry are separate records, joined by “and”; a condition that tells them apart may be missing. Equal values may be shown once. This is part of a sample that, as a whole, favours compounds with a hit. Of some 83,000 tested, about 20% had one in any assay.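 Activity criterion: percent growth below 10, measured after cells in 96-well plates were exposed to a single compound concentration for 48 hours.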 Unmarked numbers belong to inactive results. Activity calls are given as the source filed them.

For `CCOC(=O)c1c(Nc2ccccc2)nn2c(-c3ccc(OC)cc3)ccnc12`, the growth was 91.1%.

As to `CN(C)c1ccc(/C=C/C(=O)c2ccc(-n3cc(CN4CCN(c5cc6c(cc5F)c(=O)c(C(=O)O)cn6C5CC5)CC4)nn3)cc2)cc1`, the growth is 32.9%.

Take `CN1C(=O)[C@H]2c3c1cccc3[C@@]13NC(=O)O[C@H]1[C@H](CCC3(C)C)C2(C)C`: the growth was 78.6%.

Consider `O=C1/C(=C/c2cccc(Br)c2)COc2ccc(O)cc21`, for which the growth was 53.1%.

For `CCCCNc1nnc2n(Cc3ccccc3)c(=O)c3c4c(sc3n12)CCCC4`, the growth is 34.7%.

For the molecule `COc1cc(-c2nc(C(=O)Nc3ccc(C)cc3)nn2-c2ccc(F)c(F)c2)cc(OC)c1OC`, the growth was 109%.

In the case of `N#Cc1ccc(NC2c3ccccc3CC2O)cc1` (stereo not drawn), the growth was 107%.

Take `CCCCCN1C(=O)/C(=c2\sc3n(c2=O)C2C(NN=3)N(CC)C(=O)N2CC)c2cccc(C)c21` (stereo not drawn): the growth is 34.5%.

As for `ClCC#CCSc1ncnc2c1ncn2CC#CCCl`, the growth is -57.2% (active).

For the molecule `CNC1(C#N)CCN(Cc2ccccc2)CC1`, the growth is 85.6%.

Turning to `COc1ccc(-c2ccc(-c3ccc(C(=N)N)c(F)c3)s2)cc1`, the growth is -78.7% (active).

As for `CCc1ccc(C(c2ccc(CC)cc2)C(Cl)(Cl)CCl)cc1`, the growth is 95.8%.

Consider `COc1cc(/C=N/Nc2ccnc3cc(Cl)ccc23)cc(OC)c1O`, for which the growth is -72.1% (active).

As to `CC(=O)Nc1c(C(=O)Nc2ccccc2)sc2nc3c(cc12)C(OC(C)=O)CCC3` (stereo not drawn), the growth is 90.5%.

For the molecule `Cc1cnc([C@]23CC[C@@H](C)[C@H](C)[C@H]2C2=CC[C@@H]4[C@@]5(C)Cc6c([nH]c7ccccc67)C(C)(C)[C@@H]5CC[C@@]4(C)[C@]2(C)CC3)o1`, the growth was 90.6% [100 µM].

Turning to `O=[N+]([O-])c1ccc(NC2CCCCC2)nc1`, the growth is 110% and 99.8%.

For `C=CCc1c(O)c(C(=O)/C=C/c2ccc(Cl)cc2)c(OC)c2ccoc12`, the growth is 19.9%.

For `Cc1ccc(Nc2nnc(-c3ccc(Cl)cc3)o2)c(C)c1`, the growth was 75.4%.

As to `CC(C)(C)OC(=O)NC(CSCc1ccccc1)C(=O)ON1C(=O)CCC1=O` (stereo not drawn), the growth is 115%.

Regarding `CCc1cccc2c3c(sc12)C(c1ccc(OC)cc1)C(C#N)=C(/N=C/c1ccc(Cl)cc1)O3` (stereo not drawn), the growth was -6.83% (active).

As for `Brc1ccc2c(c1)CN(C1CCCCC1)CO2`, the growth was 110%.

`COC(=O)c1ccc(CSc2nnc(-c3ccncc3)o2)cc1`: the growth was 115%.

Consider `C=C1C(=O)O[C@H]2[C@H]1CC/C(C=Nc1c(N)cc(C(F)(F)F)cc1C(F)(F)F)=C\CC[C@@]1(C)O[C@@H]21`, for which the growth was -58.1% (active).

Take `C[C@H]1C(=O)C23CCC1C[C@@]21O[C@@H]2C(C)(C)C=CC(=O)C23COC1=O`: the growth is 102%.

For `CNC(=O)c1cc(N2CCc3cc(NC(=O)Nc4ccc(N5CCN(C)CC5)c(C(F)(F)F)c4)ccc32)ccn1`, the growth was 77.9%.

In the case of `Cc1ccnc(NC(c2ccccc2)c2ccc3cccnc3c2O)c1` (stereo not drawn), the growth is 24.9%.

Take `COC(=O)c1c2c(c(C)[n+]([O-])c1C)C(=O)C(NCc1ccccc1)=CC2=O`: the growth is -31.8% (active).

On to `C/C(=N/NC(N)=S)c1ccc(Nc2nc(SCC(C)C)nc(-c3ccc(F)cc3)c2C#N)cc1`, for which the growth is -19.4% (active).

For the molecule `COc1cc2nc(-c3ccc(C(F)(F)F)cc3)cc(OCCN3CCCC3)c2cc1OC`, the growth was 89.4%.

For `COc1cc(NC(=O)COc2ccccc2)c(C(N)=O)cc1OC`, the growth is 17.7%.

`O=c1cc(CNc2cc(F)cc(F)c2)c2ccc(I)cc2[nH]1`: the growth is 19%.

As for `COc1ccc(C2=CN3CC=CCC3CC2=O)cc1` (stereo not drawn), the growth was 107%.

Take `O=C(Nc1ccc(Nc2ccncc2)cc1)c1ccc(Nc2ccnc3ccc([N+](=O)[O-])cc23)cc1[N+](=O)[O-]`: the growth is 21.7%.

Regarding `COc1cccc(-c2nc3sccn3c2-c2ccnc(NCCCNS(=O)(=O)c3ccc(F)cc3)c2)c1`, the growth is 13.3%.

For the molecule `COC(=O)c1c2c(c(C)[n+]([O-])c1C)C(=O)C(NCc1ccc(O)cc1)=CC2=O`, the growth was -44.2% (active).

Consider `COc1ccc(N2CCN(CC(=O)N3CCN(c4nnc(-c5ccccc5)c(-c5ccccc5)n4)CC3)CC2)cc1`, for which the growth is 50.6%.

As to `CC(C)[C@@H]1CC[C@]2(C(=O)NCCCCN=C(N)N)CC[C@]3(C)[C@H](CC[C@@H]4[C@@]5(C)CCC(=O)C(C)(C)[C@@H]5CC[C@]43C)[C@@H]12`, the growth was 10.6%.

Regarding `CCC1=C(c2ccc(OC)cc2)C(C)(C)Oc2cc(O)c(CN3CCCC3)cc21`, the growth was 69.5%.
